# Records with an inconclusive call do not appear. Where a call stands in place of a potency, no number is given. Calls of active or inactive are those of the source. Calls come from the whole dose curve; as a rule, active = well fitted curve in the direction sought with a large enough effect; inconclusive = small, poorly fitted or top-dose-only effect, or another doubt; inactive = no such curve, though single readings can be large; an effect the other way counts as inactive or inconclusive.
# Key:
# [1] = molecular target: Tyrosine-protein kinase Yes (Homo sapiens) (UniProt P07947); experiment: qHTS for small molecule inhibitors of Yes1 kinase: Primary Screen (AID 686947); note: nearly all actives have a fitted effect of over 60% in size; note: potency is the fitted concentration of half-maximal effect
# Outline: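 ADP-Glo luminescence readout; final 4 nM Yes1, 0.1 mM ATP, 0.3 mg/mL poly(E4Y), Tris pH 7.5, MgCl2, DTT, Brij-35. 20 min compound preincubation, 60 min reaction at RT. Normalized to DMSO wells with and without enzyme.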
# [2] = qHTS for small molecule inhibitors of Yes1 kinase: Counter Assay (AID 686950);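 note: no kinase present so only ADP-Glo detection of a fixed ADP amount is tested; luminescence from ADP-Glo reporting ADP in a fixed ATP and ADP mixture; series mostly up to about 77 µM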
# Outline: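 Luminescence read-out from ADP-Glo quantifies a fixed ADP amount (0.02 mM ADP with 0.08 mM ATP) after 60 min at room temperature; signal is normalized between DMSO wells with ATP/ADP and with 0.1 mM ATP alone.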
# Sequence of Tyrosine-protein kinase Yes (Homo sapiens) (P07947 whole entry, looked up): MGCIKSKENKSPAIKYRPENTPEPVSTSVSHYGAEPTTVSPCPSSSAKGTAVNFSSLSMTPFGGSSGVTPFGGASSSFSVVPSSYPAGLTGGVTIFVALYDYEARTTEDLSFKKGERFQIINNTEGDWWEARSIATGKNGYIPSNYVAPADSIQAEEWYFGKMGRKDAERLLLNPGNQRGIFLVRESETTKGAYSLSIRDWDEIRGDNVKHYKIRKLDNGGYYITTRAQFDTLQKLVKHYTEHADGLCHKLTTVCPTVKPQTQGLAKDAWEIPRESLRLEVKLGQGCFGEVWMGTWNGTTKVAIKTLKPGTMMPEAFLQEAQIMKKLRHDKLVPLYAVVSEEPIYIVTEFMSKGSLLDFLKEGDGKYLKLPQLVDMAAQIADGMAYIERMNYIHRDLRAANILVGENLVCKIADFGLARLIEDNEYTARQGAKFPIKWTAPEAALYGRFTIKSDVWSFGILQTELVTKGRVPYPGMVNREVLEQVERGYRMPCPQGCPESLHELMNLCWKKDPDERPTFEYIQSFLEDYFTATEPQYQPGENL
Structure (SMILES),Potency [1],outcome [2]
Cc1nnc(-c2ccc(C)c(-c3ccc(C(=O)NCc4ccc(Cl)cc4)cc3)c2)o1,inactive,inactive
CS(=O)(=O)CCNCc1ccoc1-c1ccc2ncnc(Nc3ccc(OCc4ccccc4)cc3)c2c1,3680 nM (active),inactive
COC(=O)Nc1nc2ccc(Oc3ccc(NC(=O)Nc4cccc(Br)c4)cc3)cc2[nH]1,inactive,inactive
CCS(=O)(=O)c1ccc(OC)c(Nc2ncc(-c3cccc(-c4ccccc4F)c3)o2)c1,463 nM (active),inactive
NC(=O)CCc1ccccc1Oc1nccc(-c2c(-c3ccc(F)cc3)ncn2C2CCNCC2)n1,inactive,inactive
NC(=O)c1cc(-c2ccc(F)cc2)cc(-c2ccncc2)c1N,inactive,inactive
CC1=C(C(=O)Nc2cc(Cl)c3[nH]ncc3c2)C(c2ccc(C(F)(F)F)cc2)CC(=O)N1 (stereo unspecified),2600 nM (active),inactive
COc1cc(C=NNc2ncnc3c2cnn3-c2ccccc2)ccc1O,292 nM (active),inactive
CC(Oc1cc(-n2cnc3ccc(OCC4CCN(C)CC4)cc32)sc1C(N)=O)c1ccccc1C(F)(F)F (stereo unspecified),1460 nM (active),inactive
O=C1Nc2ccccc2C1=C1CCc2cc(O)ccc21,9230 nM (active),inactive
Nc1nccc(-c2c(-c3ccc(F)cc3)ncn2C2CCC(O)CC2)n1 (stereo unspecified),733 nM (active),inactive
NC(=O)c1cc(-c2ccncc2)cc(-c2ccccc2)c1N,519 nM (active),inactive
CC(Oc1cc(-n2cnc3ccc(OC4CCN(C)CC4)cc32)sc1C(N)=O)c1ccccc1Cl (stereo unspecified),5820 nM (active),inactive

# Source: PubChem BioAssay (NCATS)
